This note sets out measurements from PubChem BioAssay (NCI).

About 83,000 compounds went through this panel and 20% of them were active in at least one assay; those are over-represented in the sample as a whole.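 48-hour exposure, single concentration, 96-well plates; percent growth endpoint where 0 means no net growth. Active: below 10.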 Unmarked numbers belong to inactive results. The source made the active and inactive calls.

Among the test systems are NCI-H23 lung; NCI-H226 lung; NCI-H322M lung; HOP-62 NSCLC; NCI-H460 lung; HOP-92 NSCLC; NCI-H522 lung; A549/ATCC NSCLC; 786-0 renal; COLO 205 colon.
Common to all, as to test: NCI-60 one-dose screen, 48 h (100 = growth as untreated, 0 = no growth, -100 = all killed)
Common to all, as to details: 10 µM unless noted

With `Cc1cc(C)cc(Nc2nc3c(s2)CC[C@@]2(C)C3=CC[C@@H]3[C@@H]2CC[C@]2(C)C(=O)CC[C@@H]32)c1`, the growth with NCI-H23 lung is 76.9%; with NCI-H226 lung it was 49.9%; with NCI-H322M lung, 79.9%; with HOP-62 NSCLC it was 90%; in the assay with NCI-H460 lung, 49.5%; with HOP-92 NSCLC, 70.7%. In addition, the growth with NCI-H522 lung was 66.1%; with A549/ATCC NSCLC it was 72.9%; in the assay on 786-0 renal it was 31%; in the assay on COLO 205 colon, 92.5%.

For `Cc1ccc(Nc2nc3c(s2)C2=CC[C@@H]4[C@H](CC[C@]5(C)C(=O)CC[C@@H]45)[C@@]2(C)CC3)cc1`, the growth in the assay on NCI-H23 lung was 58.4%; with NCI-H226 lung it was 69.5%; in the assay with NCI-H322M lung, 61.8%; in the assay with HOP-62 NSCLC it was 43.4%; in the assay with NCI-H460 lung, 38.9%; in the assay on HOP-92 NSCLC, 78.6%. In addition, the growth in the assay with NCI-H522 lung is 56.3%; with A549/ATCC NSCLC it was 55.8%; in the assay with 786-0 renal, 9.1% (active); in the assay with COLO 205 colon, 63.5%.

With `CC(C)=CCC[C@H](C(=O)O)[C@@H]1CC[C@]2(C)C3=C(CC[C@@]12C)[C@@]1(C)CC[C@H](O)C(C)(C)[C@@H]1CC3`, the growth in the assay with NCI-H23 lung is 106%; in the assay with NCI-H226 lung, 109%; with NCI-H322M lung, 84.2%; in the assay on HOP-62 NSCLC, 97.3%; in the assay with NCI-H460 lung it was 109%; in the assay on HOP-92 NSCLC, 101%. Besides, the growth is 60.8% in the assay with NCI-H522 lung, 81.8% with A549/ATCC NSCLC, 92% with 786-0 renal and 120% with COLO 205 colon.

As for `COc1ccc(N(CC(=O)NCCC[Te]c2ccccc2)C(=O)CCSC2=C(C)C(=O)c3ccccc3C2=O)cc1`, the growth in the assay with NCI-H23 lung is -49.3% (active); in the assay with NCI-H226 lung, -54.8% (active); in the assay with NCI-H322M lung, 2.85% (active); in the assay with HOP-62 NSCLC, -46.4% (active); with NCI-H460 lung, -73.5% (active); in the assay with HOP-92 NSCLC, -49.8% (active). Also, the growth in the assay with NCI-H522 lung is -41.2% (active); in the assay on A549/ATCC NSCLC it was -52.4% (active); with 786-0 renal, -22.1% (active); in the assay on COLO 205 colon, -97.9% (active).

`COC(=O)CCC1=C(C)c2cc3[n-]c(cc4nc(cc5[n-]c(cc1n2)c(CCC(=O)OC)c5C)C=C4C)cc3C.[Cd+2]`: the growth is 19.1% with NCI-H23 lung; 19.8% in the assay with NCI-H226 lung; 95.5% in the assay with NCI-H322M lung; 65.7% with HOP-62 NSCLC; -27.3% (active) in the assay with NCI-H460 lung; 3.42% (active) in the assay on HOP-92 NSCLC. Also, the growth was -70.1% (active) in the assay on NCI-H522 lung, 56.1% in the assay with A549/ATCC NSCLC, 75.2% in the assay on 786-0 renal and 22.4% in the assay with COLO 205 colon.

Regarding `C1CCC([PH+](C2CCCCC2)C2CCCCC2[PH+](C2CCCCC2)C2CCCCC2)CC1.O=C(C1[CH-]CCCC1)C1CCCC[N-]1.[Au]` (stereo not given), the growth in the assay on NCI-H23 lung was -35% (active); in the assay with NCI-H226 lung, -60.1% (active); in the assay with NCI-H322M lung it was -48% (active); with HOP-62 NSCLC, -9.03% (active); in the assay with NCI-H460 lung, -49.6% (active); with HOP-92 NSCLC, -36.8% (active). In addition, the growth in the assay with NCI-H522 lung was -22.4% (active); in the assay with A549/ATCC NSCLC, -39.9% (active); in the assay with 786-0 renal, -77.2% (active); with COLO 205 colon, -45% (active).

For `CC[C@H](C)[C@H](NC(=O)[C@H]1CCCCN1C)C(=O)N(C)[C@H](C[C@@H](OC(C)=O)c1nc(C(=O)NC23CC(C(=O)OC)(C2)C3)cs1)C(C)C`, the growth in the assay with NCI-H23 lung is 18.4%; in the assay with NCI-H226 lung, 18.3%; in the assay with NCI-H322M lung it was 55.7%; in the assay on HOP-62 NSCLC, 11.8%; in the assay with NCI-H460 lung, 8.77% (active); with HOP-92 NSCLC, -1.71% (active). Moreover, the growth in the assay on NCI-H522 lung was -22.3% (active); in the assay on A549/ATCC NSCLC, 9.09% (active); in the assay with 786-0 renal it was 9.6% (active); with COLO 205 colon, -46.8% (active).

As for `CCn1c2ccccc2c2cc(C(=O)c3ccc(C)c4ccccc34)ccc21`, the growth is 5.37% (active) with NCI-H23 lung; 32.8% with NCI-H226 lung; 28.1% in the assay with NCI-H322M lung; 9.22% (active) in the assay with HOP-62 NSCLC; 10.6% with NCI-H460 lung; 40.6% in the assay with HOP-92 NSCLC. The growth was 0.105% (active) in the assay with NCI-H522 lung, 6.07% (active) with A549/ATCC NSCLC, 17.6% with 786-0 renal and -16.3% (active) in the assay with COLO 205 colon.

Turning to `C/C(CC(C)(C)N1CC1)=N\NC(=O)Nc1cccc2ccccc12`, the growth in the assay on NCI-H23 lung is 68%; in the assay with NCI-H226 lung it was 56.4%; with NCI-H322M lung it was 81.2%; in the assay on HOP-62 NSCLC it was 62.5%; with NCI-H460 lung, 42.9%; in the assay on HOP-92 NSCLC it was 24.2%. For the same compound, the growth with NCI-H522 lung is 48.7%; in the assay with A549/ATCC NSCLC it was 63%; in the assay on 786-0 renal, 70.4%; with COLO 205 colon, 52.3%.

With `COc1cc2ncnc(Nc3ccc(F)c(Cl)c3)c2cc1OCC(=O)N1CCN(C)CC1`, the growth with NCI-H23 lung is 98.1%; with NCI-H226 lung, 102%; in the assay with NCI-H322M lung, 26.6%; with HOP-62 NSCLC it was 96.9%; with NCI-H460 lung, 104%; in the assay on HOP-92 NSCLC it was 75.1%. For the same compound, the growth is 39.2% in the assay with NCI-H522 lung, 76.9% in the assay on A549/ATCC NSCLC, 70.9% in the assay with 786-0 renal and 104% in the assay with COLO 205 colon.

As to `COc1ccc(/C=C\c2cc(OC)c(OC)c(OC)c2)cc1OCC(=O)Nc1nc2ccc(C(F)(F)F)cc2s1`, the growth was 40.1% in the assay on NCI-H23 lung; 45.8% in the assay with NCI-H226 lung; 64.7% with NCI-H322M lung; 45.4% with HOP-62 NSCLC; 7.6% (active) in the assay on NCI-H460 lung; 46.6% with HOP-92 NSCLC. Besides, the growth in the assay with NCI-H522 lung was -39.2% (active); in the assay on A549/ATCC NSCLC it was 27.1%; in the assay with 786-0 renal, 83.2%; with COLO 205 colon, 95.3%.

Turning to `Nc1ncnc2n[nH]nc12`, the growth in the assay with NCI-H23 lung was 72.7%; with NCI-H226 lung, 72.3%; in the assay on NCI-H322M lung, 42.3%; with HOP-62 NSCLC, 40%; in the assay on NCI-H460 lung, 95.1%; with HOP-92 NSCLC, 77.3%. Moreover, the growth in the assay with NCI-H522 lung was 34%; in the assay with A549/ATCC NSCLC it was 73.4%; with 786-0 renal, 56.2%; in the assay with COLO 205 colon, 70.5%.

Take `C1CCC([PH+](C2CCCCC2)C2CCCCC2[PH+](C2CCCCC2)C2CCCCC2)CC1.[Au].[CH-]1CCCCC1CC1CCCC[N-]1` (stereo not given): the growth in the assay with NCI-H23 lung was -46.3% (active); with NCI-H226 lung, -50.6% (active); in the assay on NCI-H322M lung, -42% (active); in the assay with HOP-62 NSCLC, -30.6% (active); in the assay with NCI-H460 lung it was -56.4% (active); with HOP-92 NSCLC, -34.4% (active). Further, the growth is -40.7% (active) in the assay with NCI-H522 lung, -44.4% (active) in the assay on A549/ATCC NSCLC, -89.6% (active) with 786-0 renal and -47.7% (active) with COLO 205 colon.

As for `C/C(=C\c1cc(C(F)(F)F)nn1CCNC(=O)OC(C)(C)C)[C@@H]1C[C@@H]2O[C@]2(C)CCC[C@H](C)[C@H](O)[C@@H](C)C(=O)C(C)(C)[C@@H](O)CC(=O)O1`, the growth with NCI-H23 lung was 59.2%; in the assay on NCI-H226 lung it was 77.4%; with NCI-H322M lung, 72.3%; in the assay with HOP-62 NSCLC, 78.8%; in the assay with NCI-H460 lung, 30.5%; with HOP-92 NSCLC, 66.4%. The growth with NCI-H522 lung was 63.5%; with A549/ATCC NSCLC it was 54.3%; in the assay on 786-0 renal it was 67.8%; with COLO 205 colon it was 30.6%.

In the case of `CCOC(=O)[C@@H](C)C[C@H](Cc1ccccc1)NC(=O)c1csc([C@@H](C[C@H](C(C)C)N(C)C(=O)[C@@H](NC(=O)[C@H]2CCCCN2C)C(C)(C)C)OC(C)=O)n1`, the growth was 24.5% in the assay on NCI-H23 lung; 55.2% in the assay with NCI-H226 lung; 27.3% in the assay on NCI-H322M lung; 11.8% in the assay on HOP-62 NSCLC; 6.23% (active) with NCI-H460 lung; 28.5% in the assay with HOP-92 NSCLC. The growth was -40.3% (active) in the assay on NCI-H522 lung, 10.3% with A549/ATCC NSCLC, 4.58% (active) in the assay on 786-0 renal and -75.6% (active) in the assay with COLO 205 colon.
